# In PubChem BioAssay (NCATS):
# Results filed as inconclusive are left out. A call without a number means that no potency is given here. Values without a mark were called inactive. The source made the active and inactive calls. Calls come from the whole dose curve; as a rule, active = well fitted curve in the direction sought with a large enough effect; inconclusive = small, poorly fitted or top-dose-only effect, or another doubt; inactive = no such curve, though single readings can be large; an effect the other way counts as inactive or inconclusive.
# Experiments:
# [1] = qHTS to identify inhibitors of the type 1 interferon - major histocompatibility complex class I in skeletal muscle: primary screen against the NCATS Pharmaceutical Collection (AID 1347407);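 note: luminescence of HiBiT knocked into endogenous HLA-B as interferon-induced MHC class I level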; note: potency is the fitted concentration of half-maximal effect
# Method in brief: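 Immortalized human myoblasts (C25cl48) with HiBiT knocked into endogenous HLA-B*08:01 were stimulated with 4 ng/ml IFN-beta and treated with compounds (8-point, 1:5, top 46 uM final) for 24 h at 37 C; HiBiT lytic luminescence read.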
# [2] = molecular target: Protein phosphatase 1D (Homo sapiens) (UniProt O15297); experiment: RapidFire Mass Spectrometry qHTS Assay for Modulators of WT P53-Induced Phosphatase 1 (WIP1) (AID 1347424);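 note: amount of dephosphorylated VEPPL-S-QETFS peptide product formed by WIP1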; note: potency is the fitted concentration of half-maximal effect; for activity change, negative = inhibition: series mostly up to about 63 µM
# Chain of Protein phosphatase 1D (Homo sapiens) (O15297 whole entry, looked up): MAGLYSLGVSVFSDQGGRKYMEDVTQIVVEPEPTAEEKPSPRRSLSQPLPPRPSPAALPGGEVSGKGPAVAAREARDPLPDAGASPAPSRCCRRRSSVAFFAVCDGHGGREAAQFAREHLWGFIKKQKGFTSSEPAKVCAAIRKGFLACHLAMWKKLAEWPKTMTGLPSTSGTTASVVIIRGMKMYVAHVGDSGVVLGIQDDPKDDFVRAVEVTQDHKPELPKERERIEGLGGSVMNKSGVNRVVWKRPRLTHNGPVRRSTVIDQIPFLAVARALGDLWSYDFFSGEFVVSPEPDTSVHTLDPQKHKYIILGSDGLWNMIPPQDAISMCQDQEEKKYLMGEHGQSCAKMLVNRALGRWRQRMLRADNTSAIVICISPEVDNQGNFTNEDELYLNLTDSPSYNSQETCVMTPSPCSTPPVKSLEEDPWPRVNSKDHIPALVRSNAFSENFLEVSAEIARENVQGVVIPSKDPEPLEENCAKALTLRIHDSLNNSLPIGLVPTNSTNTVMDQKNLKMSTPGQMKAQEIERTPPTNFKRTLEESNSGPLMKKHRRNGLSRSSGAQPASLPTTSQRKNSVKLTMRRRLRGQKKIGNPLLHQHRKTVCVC
# Method in brief: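 10 nM WIP1 preincubated with compounds 1 hr at room temperature in pH 7.5 Tris buffer with 30 mM MgCl2, 1 mM TCEP; 2 uM VEPPL-pS-QETFS phosphopeptide for 5 min, formic acid quench; dephosphorylated product quantified by RapidFire MS against labelled standard.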
# [3] = molecular target: Protein phosphatase 1D (Homo sapiens) (UniProt O15297); experiment: Rhodamine-PBP qHTS Assay for Modulators of WT P53-Induced Phosphatase 1 (WIP1) (AID 1347425)
# Method in brief: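 WIP1 (5 nM final) was preincubated with compound for 1 hour at room temperature. It then dephosphorylated 10 uM VEPPL-pS-QETFS peptide in Tris-HCl pH 7.5 with 30 mM MgCl2. Released Pi was detected by 10 uM Rh-PBP fluorescence (ex 525/em 598 nm) read at 1-min intervals for 11 min, as delta f1 - f0.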
# [4] = qHTS to identify inhibitors of the type 1 interferon - major histocompatibility complex class I in skeletal muscle: primary screen against the NCATS Mechanism Interrogation Plate v5.0 (MIPE) Libary (AID 1347411); note: nearly all actives have a fitted effect of over 65% in size
# Method in brief: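 Immortalized human C25cl48 myoblasts with HiBit knocked into endogenous HLA-B*08:01 were stimulated with 4.0 ng/ml IFN-beta and exposed to compounds (11-point 1:3 titration, top 46 uM final) for 24 hrs at 37 C; HiBiT lytic luminescence measured.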
compound,measurement,setting,value
C[C@@H]1C[C@H]2[C@@H]3C[C@H](F)C4=CC(=O)C(Cl)=C[C@]4(C)[C@@]3(F)[C@@H](O)C[C@]2(C)[C@@]1(O)C(=O)CO,Potency,[1],inactive
same,Potency,[2],inactive
same,outcome,[3],inactive
CC1=C(C(=O)O)N2C(=O)[C@@H](NC(=O)[C@H](N)c3ccc(O)cc3)[C@H]2SC1,Potency,[1],inactive
same,Potency,[2],inactive
same,outcome,[3],inactive
CCCSS/C(CCO)=C(\C)N(C=O)Cc1cnc(C)nc1N,Potency,[1],inactive
same,Potency,[2],inactive
same,outcome,[3],inactive
O=C(OCCOCCO)c1ccccc1Nc1cccc(C(F)(F)F)c1,Potency,[1],inactive
same,Potency,[2],inactive
same,outcome,[3],inactive
CCCCCCCCCCCCCCCCOP(=O)([O-])OCC[N+](C)(C)C,Potency,[1],inactive
same,Potency,[2],inactive
same,outcome,[3],inactive
CCCC(=O)Nc1ccc(OCC(O)CNC(C)C)c(C(C)=O)c1 (configuration not stated),Potency,[1],inactive
same,Potency,[2],inactive
same,outcome,[3],inactive
COc1cc(C(=S)N2CCOCC2)cc(OC)c1OC,Potency,[1],inactive
same,Potency,[2],inactive
same,outcome,[3],inactive
Oc1c(I)cc(Cl)c2cccnc12,Potency,[1],inactive
same,Potency,[2],inactive
same,outcome,[3],inactive
CC1(C)O[C@@H]2C[C@H]3[C@@H]4CCC5=CC(=O)CC[C@]5(C)[C@@]4(F)[C@@H](O)C[C@]3(C)[C@]2(C(=O)CCl)O1,Potency,[1],inactive
same,Potency,[2],inactive
same,outcome,[3],inactive
CC(C)(C)NC(=O)[C@@H]1CN(Cc2cccnc2)CCN1C[C@@H](O)C[C@@H](Cc1ccccc1)C(=O)N[C@H]1c2ccccc2C[C@H]1O,Potency,[1],inactive
same,Potency,[2],inactive
same,outcome,[3],inactive
CCN(CC)C(=O)/C(C#N)=C/c1cc(O)c(O)c([N+](=O)[O-])c1,Potency,[1],inactive
same,Potency,[2],inactive
same,outcome,[3],inactive
CCC(C(=O)OCCN(CC)CC)c1ccccc1 (configuration not stated),Potency,[1],inactive
same,Potency,[2],inactive
same,outcome,[3],inactive
CNCC[C@@H](Oc1ccccc1C)c1ccccc1,Potency,[1],inactive
same,Potency,[2],inactive
same,outcome,[3],inactive
Oc1ccc(Cl)c2cccnc12,Potency,[1],inactive
same,Potency,[2],inactive
same,outcome,[3],inactive
N[C@H](Cc1c[nH]c2ccccc12)C(=O)O,Potency,[1],inactive
same,Potency,[2],inactive
same,outcome,[3],inactive
NC[C@H]1O[C@H](O[C@H]2[C@H](O[C@@H]3O[C@H](CO)[C@@H](O)[C@H]3O)C(O)[C@H](N)C[C@@H]2N)[C@H](N)[C@@H](O)[C@@H]1O (some centres not stated),"activity change, negative = inhibition",[1],-10.7% [at 9.18 µM]
same,"activity change, negative = inhibition",[2],6.77% [at 12.6 µM]
same,"activity change, negative = inhibition",[3],17.3% [at 11.5 µM]
CC(=O)Oc1ccc(C(=C2CCCCC2)c2ccc(OC(C)=O)cc2)cc1,Potency,[1],inactive
same,Potency,[2],inactive
same,outcome,[3],inactive
NC(=O)c1cc[n+](CC2=C(C(=O)[O-])N3C(=O)[C@@H](NC(=O)Cc4cccs4)[C@H]3SC2)cc1,Potency,[1],inactive
same,Potency,[2],inactive
same,outcome,[3],inactive
CC(=O)OCC(=O)[C@@]1(O)CC[C@H]2[C@@H]3CCC4=CC(=O)C=C[C@]4(C)[C@H]3[C@@H](O)C[C@@]21C,Potency,[1],inactive
same,Potency,[2],inactive
same,outcome,[3],inactive
CN(C)CCOc1ccccc1Cc1ccccc1,Potency,[1],inactive
same,Potency,[2],inactive
same,outcome,[3],inactive
NC(=O)C(=O)N/N=C/c1ccc([N+](=O)[O-])o1,Potency,[1],inactive
same,Potency,[2],inactive
same,outcome,[3],inactive
Cc1c(C(N)=O)cc([N+](=O)[O-])cc1[N+](=O)[O-],Potency,[1],inactive
same,outcome,[3],inactive
Nc1ccc(C(=O)O)cc1,Potency,[1],inactive
same,Potency,[2],inactive
same,outcome,[3],inactive
CC(=O)OCC(=O)[C@@]12OC(C)(C)O[C@@H]1C[C@H]1[C@@H]3C[C@H](F)C4=CC(=O)C=C[C@]4(C)[C@@]3(F)[C@@H](O)C[C@@]12C,Potency,[4],inactive
same,Potency,[2],inactive
same,outcome,[3],inactive
Oc1c(Cl)cc(Cl)cc1Sc1cc(Cl)cc(Cl)c1O,Potency,[2],12.6 µM (active)
COC1=CC(=O)C[C@@H](C)[C@]12Oc1c(Cl)c(OC)cc(OC)c1C2=O,Potency,[2],inactive
same,outcome,[3],inactive
COC(=O)CCc1ccc(OCC(O)CNC(C)C)cc1 (configuration not stated),Potency,[1],inactive
same,Potency,[2],inactive
same,outcome,[3],inactive
O=C(Nc1ccc(Oc2ccc(Cl)cc2)c(Cl)c1)c1cc(I)cc(I)c1O,Potency,[2],inactive
CCN(CCCCOC(=O)c1ccc(OC)c(OC)c1)C(C)Cc1ccc(OC)cc1 (configuration not stated),Potency,[1],inactive
same,Potency,[2],inactive
same,outcome,[3],inactive
CC(=O)OCC(=O)[C@@]1(OC(C)=O)[C@@H](C)C[C@H]2[C@@H]3C[C@H](F)C4=CC(=O)C=C[C@]4(C)[C@@]3(F)[C@@H](O)C[C@@]21C,Potency,[2],inactive
same,outcome,[3],inactive
Cc1c(F)c(N2CCNC(C)C2)cc2c1c(=O)c(C(=O)O)cn2C1CC1 (configuration not stated),Potency,[1],inactive
same,Potency,[2],inactive
same,outcome,[3],inactive
CCOC(=O)c1cccc(N)c1,Potency,[1],inactive
same,Potency,[2],inactive
same,outcome,[3],inactive
c1ccc(CNCCNCc2ccccc2)cc1,Potency,[1],inactive
same,Potency,[2],inactive
same,outcome,[3],inactive
COc1ccc(CN2CCN(C(c3ccc(F)cc3)c3ccc(F)cc3)CC2)c(OC)c1OC,Potency,[2],inactive
same,outcome,[3],inactive
NCCC(O)(P(=O)(O)O)P(=O)(O)O,Potency,[1],inactive
same,Potency,[2],inactive
same,outcome,[3],inactive
CN(C(=O)CN(CCO)CC(=O)N(C)C(C)(C)Cc1ccccc1)C(C)(C)Cc1ccccc1,Potency,[2],inactive
same,outcome,[3],inactive
CC(C)COC(=O)c1ccc(N)cc1,Potency,[1],inactive
same,Potency,[2],inactive
same,outcome,[3],inactive
CC(=O)[C@H]1CC[C@H]2[C@@H]3C[C@H](C)C4=CC(=O)CC[C@]4(C)[C@H]3[C@@H](O)C[C@]12C,Potency,[1],inactive
same,Potency,[2],inactive
same,outcome,[3],inactive
NC(CO)(CO)CO,Potency,[1],inactive
same,Potency,[2],inactive
same,outcome,[3],inactive
CC(C)(Oc1ccc(Cl)cc1)C(=O)O,Potency,[1],inactive
same,Potency,[2],inactive
same,outcome,[3],inactive
CN(C)/N=N/c1nc[nH]c1C(N)=O,Potency,[1],inactive
same,outcome,[3],inactive
C[C@]12C=CC(=O)C=C1CC[C@@H]1[C@@H]2[C@@H](O)C[C@@]2(C)[C@H]1CC[C@]2(O)C(=O)CO,Potency,[4],inactive
same,Potency,[2],inactive
same,outcome,[3],inactive
CCCCC(CC)CN=C(N)NC(N)=NCCCCCCN=C(N)NC(N)=NCC(CC)CCCC (configuration not stated),Potency,[1],14.9 µM (active)
same,Potency,[2],inactive
same,outcome,[3],inactive
COc1cccc2c1C(=O)c1c(O)c3c(c(O)c1C2=O)C[C@@](O)(C(C)=O)C[C@@H]3O[C@H]1C[C@H](N)[C@H](O)[C@H](C)O1,Potency,[1],3.33 µM (active)
same,Potency,[2],inactive
same,outcome,[3],inactive
CC(=O)OCC(=O)[C@@]12N=C(C)O[C@@H]1C[C@H]1[C@@H]3CCC4=CC(=O)C=C[C@]4(C)[C@H]3[C@@H](O)C[C@@]12C,Potency,[4],inactive
same,Potency,[2],inactive
same,outcome,[3],inactive
O=C1OC(c2ccc(O)cc2)(c2ccc(O)cc2)c2ccccc21,Potency,[1],inactive
same,Potency,[2],inactive
same,outcome,[3],inactive
CCCCCCCCCCCCCCCC[N+](C)(C)CC,Potency,[2],inactive
same,outcome,[3],inactive
CCC(=O)c1c(O)cc(O)cc1O,Potency,[1],inactive
same,outcome,[3],inactive
O=c1ccc2ccccc2o1,Potency,[1],inactive
same,Potency,[2],inactive
same,outcome,[3],inactive
O=C(CCN1CCC(c2ccccc2)C1)c1ccc2c(c1)OCCO2 (configuration not stated),Potency,[1],inactive
same,Potency,[2],inactive
same,outcome,[3],inactive
Cc1cc2c(cc1CC(=O)c1sccc1S(=O)(=O)Nc1onc(C)c1Cl)OCO2,Potency,[2],inactive
same,outcome,[3],inactive
Oc1ccc(Cl)cc1Sc1cc(Cl)ccc1O,Potency,[2],31.6 µM (active)
Cc1ncc(CSSCc2cnc(C)c(O)c2CO)c(CO)c1O,Potency,[1],inactive
same,Potency,[2],inactive
same,outcome,[3],inactive
NC[C@H]1O[C@H](O[C@H]2[C@H](O)[C@@H](O[C@H]3O[C@H](CO)[C@@H](O)[C@H](N)[C@H]3O)[C@H](N)C[C@@H]2N)[C@H](N)[C@@H](O)[C@@H]1O,Potency,[1],inactive
same,Potency,[2],inactive
same,outcome,[3],inactive
CCCCc1nc(Cl)c(CO)n1Cc1ccc(-c2ccccc2-c2nn[nH]n2)cc1,Potency,[1],inactive
same,Potency,[2],inactive
same,outcome,[3],inactive
CC(=O)Oc1ccc2c(c1)CC[C@@H]1[C@@H]2CC[C@]2(C)[C@@H](O)CC[C@@H]12,Potency,[2],inactive
same,outcome,[3],inactive
O=c1[nH]c(=O)n([C@H]2C[C@H](O)[C@@H](CO)O2)cc1C(F)(F)F,Potency,[2],inactive
same,outcome,[3],inactive
CCCCCCCCCCCCCCCC[N+](C)(C)CCN(Cc1ccc(OC)cc1)c1ncccn1,Potency,[2],inactive
same,outcome,[3],inactive
CCCC(=O)O[C@]1(C(=O)CO)CC[C@H]2[C@@H]3CCC4=CC(=O)CC[C@]4(C)[C@H]3[C@@H](O)C[C@@]21C,Potency,[2],inactive
same,outcome,[3],inactive
C[C@]12CCC(=O)C=C1[C@@H]1C[C@@H]1[C@H]1[C@@H]3[C@@H]4C[C@@H]4[C@@]4(CCC(=O)O4)[C@@]3(C)CC[C@@H]12,Potency,[2],inactive
same,outcome,[3],inactive
CCN(CC)CCOc1ccc(C(O)(Cc2ccc(Cl)cc2)c2ccc(C)cc2)cc1 (configuration not stated),Potency,[2],inactive
same,outcome,[3],inactive
CC(=O)Oc1ccc(C(c2ccc(OC(C)=O)cc2)c2ccccn2)cc1,Potency,[2],inactive
same,outcome,[3],inactive
Nc1ccc(/C=C/c2ccc(N)cc2S(=O)(=O)O)c(S(=O)(=O)O)c1,"activity change, negative = inhibition",[2],-4.22% [at 0.505 µM]
same,"activity change, negative = inhibition",[3],11.7% [at 0.575 µM]
C[n+]1c2cc(N)ccc2cc2ccc(N)cc21 (tested in a mixture with another compound),Potency,[2],inactive
same,outcome,[3],inactive
C[C@]12C=CC(=O)C=C1[C@@H](F)C[C@@H]1[C@@H]2[C@@H](O)C[C@@]2(C)[C@H]1CC[C@]2(O)C(=O)CO,Potency,[2],inactive
same,outcome,[3],inactive
CN(C)CC/C=C1\c2ccccc2Sc2ccc(Cl)cc21,Potency,[2],inactive
same,outcome,[3],inactive
C/C=C/c1ccc(OC)cc1,Potency,[2],inactive
same,outcome,[3],inactive
Cc1c(C)n(CCN(C)C)c2ccc(C(=O)OCCN(C)C)cc12,Potency,[2],inactive
same,outcome,[3],inactive
C[C@H]1C[C@H]2[C@@H]3CCC4=CC(=O)C=C[C@]4(C)[C@@]3(Cl)[C@@H](O)C[C@]2(C)[C@@]1(O)C(=O)CO,Potency,[2],inactive
same,outcome,[3],inactive
COc1cc(-c2ccc(=O)[nH]n2)ccc1OC(F)F,Potency,[2],inactive
same,outcome,[3],inactive
Nc1ccc(C(=O)Nc2ccccc2N)cc1,Potency,[2],inactive
same,outcome,[3],inactive
C[C@]12CC[C@@H]3c4ccc(O)cc4CC[C@H]3[C@@H]1C[C@@H](O)[C@@H]2O,Potency,[2],inactive
same,outcome,[3],inactive
CCOc1ccc(Cc2nccc3cc(OCC)c(OCC)cc23)cc1OCC,Potency,[2],inactive
same,outcome,[3],inactive
NC(=NCCCCCCN=C(N)/N=C(\N)Nc1ccc(Cl)cc1)/N=C(\N)Nc1ccc(Cl)cc1,Potency,[2],inactive
same,outcome,[3],inactive
CCN1CCN(c2cc3c(cc2F)c(=O)c(C(=O)O)cn3C2CC2)CC1,Potency,[2],inactive
same,outcome,[3],inactive
C#C[C@]1(OC(C)=O)CC[C@H]2[C@@H]3CCC4=C[C@@H](OC(C)=O)CC[C@@H]4[C@H]3CC[C@@]21C,Potency,[2],inactive
same,outcome,[3],inactive
